Assay results reported in PubChem BioAssay AID1159580 (chemical genetic matrix, 2015).
About 2,000 (36%) of roughly 5,500 compounds were called active. Not shown: some 18% with an inconclusive outcome. No stated cut-off is given here; in the data, active means normalized growth mostly below about 0.91 (no sharp cut-off); inconclusive means no clear call, values can overlap the other calls; inactive means mostly above about 0.92. The list shows a part of the results.

Assay: chemical genetic growth profiling, strain panel (AID 1159580);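 further: tested at 20 µM; growth read once vehicle control cultures reached saturation at 30 °C; 1 = growth at the plate median or of vehicle wells; lower values mean less growth of the strain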
Details: S. cerevisiae deletion strains, growth OD
[1] = locus YBL105C, strain PKC1, hits give low values
[2] = locus YBR135W, strain CKS1, hits give low values
[3] = locus YBR136W, strain MEC1, hits give low values
[4] = locus YBR160W, strain CDC28, hits give low values
[5] = locus YDL017W, strain CDC7, hits give low values
[6] = locus YDL028C, strain MPS1, hits give low values
[7] = locus YDL101C, strain DUN1, hits give low values
[8] = locus YDL108W, strain KIN28, hits give low values
[9] = locus YDL132W, strain cdc53, hits give low values
[10] = locus YDL214C, strain PRR2, hits give low values
[11] = locus YDR052C, strain DBF4, hits give low values
[12] = locus YDR054C, strain cdc34, hits give low values
[13] = locus YDR226W, strain ADK1, hits give low values
[14] = locus YDR477W, strain SNF1, hits give low values
[15] = locus YER123W, strain YCK3, hits give low values
[16] = locus YER133W, strain GLC7, hits give low values
[17] = locus YFL009W, strain cdc4, hits give low values
[18] = locus YFL029C, strain CAK1, hits give low values
[19] = locus YFR003C, strain YPI1, hits give low values
[20] = locus YFR019W, strain FAB1, hits give low values
[21] = locus YFR028C, strain CDC14, hits give low values
[22] = locus YGR040W, strain KSS1, hits give low values
[23] = locus YGR052W, strain FMP48, hits give low values
[24] = locus YGR092W, strain DBF2, hits give low values
[25] = locus YHR030C, strain SLT2, hits give low values
[26] = locus YHR079C, strain IRE1, hits give low values
[27] = locus YHR082C, strain KSP1, hits give low values
[28] = locus YHR205W, strain SCH9, hits give low values
[29] = locus YIL147C, strain SLN1, hits give low values
[30] = locus YJL095W, strain BCK1, hits give low values
[31] = locus YJL128C, strain PBS2, hits give low values
[32] = locus YJL157C, strain FAR1, hits give low values
[33] = locus YJR016C, strain ILV3, hits give low values
[34] = locus YJR066W, strain TOR1 (second series), hits give low values
[35] = locus YJR066W, strain TOR1, hits give low values
[36] = locus YKL067W, strain YNK1, hits give low values
[37] = locus YKL101W, strain HSL1, hits give low values
[38] = locus YKL193C, strain SDS22, hits give low values
[39] = locus YLR113W, strain HOG1, hits give low values
[40] = locus YLR133W, strain CKI1, hits give low values
[41] = locus YLR403W, strain SFP1, hits give low values
[42] = locus YML070W, strain DAK1, hits give low values
[43] = locus YMR001C, strain CDC5, hits give low values
[44] = locus YMR205C, strain PFK2 (second series), hits give low values
[45] = locus YNL006W, strain LST8, hits give low values
[46] = locus YNL020C, strain ARK1, hits give low values
[47] = locus YNL161W, strain CBK1, hits give low values
[48] = locus YNL183C, strain NPR1, hits give low values
[49] = locus YNL207W, strain RIO2, hits give low values
[50] = locus YNL222W, strain SSU72, hits give low values
[51] = locus YNL307C, strain MCK1 (second series), hits give low values
[52] = locus YOL078W, strain AVO1, hits give low values
[53] = locus YOL136C, strain PFK27, hits give low values
[54] = locus YOR061W, strain CKA2, hits give low values
[55] = locus YOR231W, strain MKK1, hits give low values
[56] = locus YOR329C, strain SCD5, hits give low values
[57] = locus YPL031C, strain PHO85, hits give low values
[58] = locus YPL153C, strain RAD53, hits give low values
[59] = locus YPL204W, strain HRR25, hits give low values
[60] = locus YPL209C, strain IPL1, hits give low values
[61] = locus YPL256C, strain CLN2, hits give low values
[62] = locus YPR111W, strain DBF20, hits give low values
[63] = strain NNK1, hits give low values
[64] = strain TSCII, hits give low values
[65] = locus YAL013W, strain DEP1, hits give low values
[66] = locus YBR229C, strain ROT2, hits give low values
[67] = locus YDR150W, strain NUM1, hits give low values
[68] = locus YEL061C, strain CIN8, hits give low values
[69] = locus YGR078C, strain PAC10, hits give low values
[70] = locus YGR229C, strain SMI1, hits give low values
[71] = locus YHR087W, strain rtc3, hits give low values
[72] = locus YJR043C, strain POL32, hits give low values
[73] = locus YJR075W, strain HOC1, hits give low values
[74] = locus YLR039C, strain RIC1, hits give low values
[75] = locus YLR058C, strain SHM2 (second series), hits give low values
[76] = locus YLR085C, strain ARP6, hits give low values
[77] = locus YLR262C, strain YPT6, hits give low values
[78] = locus YML094W, strain GIM5, hits give low values
[79] = locus YMR219W, strain ESC1, hits give low values
[80] = locus YMR263W, strain SAP30, hits give low values
[81] = locus YNL153C, strain GIM3, hits give low values
[82] = locus YNL298W, strain CLA4 (second series), hits give low values
[83] = locus YNL322C, strain KRE1, hits give low values
[84] = locus YNR030W, strain Alg12, hits give low values
[85] = locus YPL055C, strain LGE1, hits give low values
[86] = locus YPL241C, strain CIN2, hits give low values
[87] = locus YPR135W, strain CTF4, hits give low values
[88] = locus YCL061C, strain MRC1, hits give low values
[89] = locus YDL134C, strain PPH21, hits give low values
[90] = locus YKL190W, strain CNB1, hits give low values
[91] = locus YMR307W, strain GAS1, hits give low values

Measured: normalized growth

Nc1ccc(Sc2ccccc2)nc1Sc1ccccc1
inactive: locus YAR019C, strain CDC15, hits give low values 0.947 | [1] 0.961 | [2] 0.957 | [3] 0.957 | [4] 0.95 | [5] 0.967 | [6] 0.942 | [7] 0.963 | [8] 0.958 | [9] 0.958 | [10] 0.927 | [11] 0.976 | [12] 0.947 | [13] 0.957 | [14] 0.901 | [15] 0.918 | [16] 0.927 | [17] 0.938 | [18] 0.935 | [19] 0.961 | [20] 0.984 | [21] 0.94 | [22] 0.909 | [23] 0.956 | [24] 0.875 | [26] 0.893 | [27] 0.948 | [28] 0.878 | [29] 0.962 | [30] 0.859 | [31] 0.886 | [32] 0.935 | [33] 0.965 | [34] 0.896 | [35] 0.851 | locus YKL048C, strain ELM1, hits give low values 0.969 | [36] 0.908 | [37] 0.913 | [38] 0.955 | locus YKL203C, strain TOR2, hits give low values 1.01 | [40] 0.945 | [41] 0.922 | [42] 0.915 | [43] 0.956 | [44] 0.938 | locus YMR277W, strain FCP1, hits give low values 0.938 | [45] 0.958 | [46] 0.938 | [47] 0.968 | [48] 0.956 | [49] 0.951 | [50] 0.951 | [51] 0.915 | [52] 0.956 | [53] 0.921 | [54] 0.919 | locus YOR119C, strain RIO1, hits give low values 0.935 | [55] 0.883 | [56] 0.962 | [57] 0.906 | [58] 0.906 | [59] 0.903 | [60] 0.959 | locus YPR025C, strain CCL1, hits give low values 0.956 | locus YPR106W, strain ISR1, hits give low values 0.957 | [62] 0.926 | [63] 0.954 | [64] 0.945
active: [25] 0.697 | [39] 0.757 | [61] 0.85

CCOC(=O)c1cc(CC)sc1NC(=O)c1ccc([N+](=O)[O-])o1
inactive: [1] 0.959 | [2] 0.992 | [3] 0.999 | [4] 1 | [5] 1 | [6] 0.988 | [8] 0.998 | [9] 0.996 | [11] 1 | [12] 0.985 | [13] 0.985 | [17] 0.985 | [18] 0.929 | [19] 1 | [21] 0.991 | [24] 0.505 | [26] 0.727 | [29] 1 | [31] 0.938 | [33] 0.95 | [38] 0.98 | [43] 0.998 | [47] 0.987 | [49] 0.995 | [50] 0.993 | [52] 1 | [55] 0.756 | [56] 1 | [60] 0.979 | [62] 0.906 | [63] 0.995 | [64] 0.998
active: [10] 0.226 | [14] 0.327 | [15] 0.34 | [16] 0.347 | [20] 0.3 | [22] 0.43 | [23] 0.205 | [25] 0.281 | [27] 0.202 | [28] 0.153 | [30] 0.318 | [32] 0.372 | [34] 0.197 | [35] 0.212 | [36] 0.435 | [37] 0.451 | [39] 0.574 | [40] 0.18 | [41] 0.129 | [42] 0.471 | [44] 0.47 | [45] 0.507 | [46] 0.338 | [48] 0.175 | [51] 0.464 | [53] 0.378 | [54] 0.334 | [57] 0.169 | [58] 0.487 | [59] 0.464 | [61] 0.337

CC(C)c1ccccc1NC(=S)N1CCN(c2ncc(C(F)(F)F)cc2Cl)CC1
inactive: [65] 1.02 | [66] 0.995 | [7] 0.985 | [67] 1.02 | [68] 1.01 | [69] 1.01 | [70] 0.963 | [25] 0.976 | [71] 1.02 | [72] 0.995 | [73] 0.972 | [75] 0.977 | [76] 1.1 | [78] 1.04 | [79] 0.992 | [80] 0.991 | [81] 1.02 | [82] 0.984 | [83] 0.998 | [84] 1.02 | [85] 1.13 | [86] 1.07 | [87] 1.17
active: [74] 0.761 | [77] 0.736

Cc1cc(C)cc(NC(=S)N2CCN(c3ncc(C(F)(F)F)cc3Cl)CC2)c1
inactive: [65] 1 | [66] 1.01 | [88] 1 | [7] 1 | [89] 0.986 | [67] 0.997 | [68] 1.01 | [69] 1 | [70] 0.976 | [25] 1.02 | [71] 1.01 | [72] 1.01 | [73] 0.996 | [90] 0.98 | [74] 1.04 | [75] 1.01 | [76] 0.99 | [77] 1.03 | [78] 1.02 | [79] 0.999 | [80] 1 | [91] 0.907 | [81] 1.01 | [82] 1.06 | [83] 0.998 | [84] 1.02 | [85] 1.03 | [86] 0.886 | [87] 1

FC(F)(F)c1cnc(N2CCN(C(=S)Nc3ccccc3)CC2)c(Cl)c1
inactive: [65] 0.989 | [66] 1.01 | [88] 1 | [7] 0.999 | [89] 1.01 | [67] 0.963 | [68] 0.985 | [69] 0.993 | [25] 1.05 | [71] 1.03 | [72] 0.986 | [73] 1.02 | [90] 1.01 | [74] 0.984 | [75] 1.02 | [76] 1.03 | [77] 1.02 | [78] 0.952 | [79] 1.02 | [80] 0.982 | [91] 1 | locus YNL128W, strain TEP1, hits give low values 1.01 | [81] 0.972 | [82] 0.976 | [83] 1.01 | [84] 1 | locus YOL006C, strain TOP1, hits give low values 0.894 | [85] 0.938 | [86] 0.955 | [87] 0.981
